This is a sample that favours compounds with a hit; in the whole collection about 4.7% have one here.
MPTP block = permeability transition pore inhibition. isolated mouse mitochondria, Ca2+ swelling absorbance, 30 min. inhibition, % at 10 µM. actives 1.4% (n = 360,000);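 active = inhibition of 50% or more, scaled per plate between neutral and stimulator controls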;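 also: 0% = DMSO wells given calcium and 100% = 1 mM EGTA wells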
ADAM17 inh = inhibits human ADAM17. P78536. recombinant ADAM17, EDANS/DABCYL FRET peptide cleavage. inhibition, % at 6.95 µM. actives 0.83% (n = 370,000). AID 720648;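 active = inhibition above the mean of compounds lying between control limits plus 3 SD, set per campaign, cut at about 8.5% in these data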;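 also: 0% = DMSO-only wells as the low control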
DSG3 Ab inh = inhibitors of pemphigus antibody binding to human desmoglein-3; P32926; DSG3-coupled beads, scFv-anti-DSG3-GFP binding, flow cytometry; hits give low values; binding (percent of control), % at 10 µM; actives 0.48% (n = 310,000); AID 588358;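 active = binding more than 3 SD below its plate's average and above zero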;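 also: hits lower antibody fragment binding to DSG3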
ADAM10 inh = ADAM10 inhibition, QFRET primary screen. recombinant ADAM10, EDANS/DABCYL FRET peptide cleavage, 3 h. inhibition, % at 7 µM. actives 0.62% (n = 370,000). AID 720582;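 active = inhibition above a per-campaign cutoff equal to the mean of compounds falling between control-based bounds plus 3 SD, cut at about 20% in these data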;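 also: 0% = DMSO wells while the 100% control is not disclosed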
rCAG RNA binder = molecules binding r(CAG) RNA repeats; r(CAG) RNA repeat, TO-PRO-1 dye displacement fluorescence; actives 1.3% (n = 370,000); inhibition, % at 3 µM; AID 651821;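 active = inhibition above the plate cutoff, the mean of all test compounds on that plate plus 3 SD, cut at about 35% in these data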;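 also: 0% = DMSO alone and 100% = 100 µM mitoxantrone as full dye displacement; higher means more dye released from RNA so lower well fluorescence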
KLK7 zymogen act = activators of human kallikrein-7 zymogen. P49862. purified proKLK7, EDANS-DABCYL substrate fluorescence; 100% is mature enzyme control, 0% vehicle. activation, % at 7 µM. actives 0.9% (n = 370,000);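 active = activation above the mean of all tested compounds plus 3 SD, computed per campaign excluding outliers beyond control limits, cut at about 13% in these data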
Target sequence (P49862 whole entry, looked up): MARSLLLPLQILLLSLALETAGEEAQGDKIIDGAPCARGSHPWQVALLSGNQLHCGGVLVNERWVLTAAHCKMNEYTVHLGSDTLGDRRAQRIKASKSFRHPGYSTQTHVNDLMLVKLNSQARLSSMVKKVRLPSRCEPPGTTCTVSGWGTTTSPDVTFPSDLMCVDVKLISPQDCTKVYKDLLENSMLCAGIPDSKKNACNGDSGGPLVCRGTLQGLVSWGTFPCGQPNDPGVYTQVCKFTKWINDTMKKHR
rCAG binder conf = r(CAG) RNA repeat binding, confirmation; TO-PRO-1 dye displacement fluorescence; actives 70% (n = 4,300); inhibition, % at 3 µM; AID 652065; shares compounds with rCAG RNA binder;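 active = inhibition above a per-plate cutoff, the mean inhibition of sample wells plus 3 SD, cut at about 35% in these data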;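 also: loss of TO-PRO-1 fluorescence as compound displaces dye from 1x1 AA loop RNA; 0% = DMSO only wells and 100% = 100 µM mitoxantrone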
DNA CAG counter = counter-screen for rCAG RNA binders: DNA CAG dye complex inhibitors; actives 94% (n = 4,300); shares compounds with rCAG RNA binder; d(CAG) DNA oligo TO-PRO-1 dye displacement, fluorescence; inhibition, % at 3 µM;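 active = inhibition above its plate's cutoff, the mean test-well inhibition plus 3 SD, cut at about 4.8% in these data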;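 also: 0% = DNA dye mix with DMSO and 100% = 100 µM mitoxantrone; hits displace the dye from DNA and so lower well fluorescence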
* marks the source's active call; other numbers are inactive results; i = inactive; · = no result shown.

SMILES	MPTP block	ADAM17 inh	DSG3 Ab inh	ADAM10 inh	rCAG RNA binder	KLK7 zymogen act	rCAG binder conf	DNA CAG counter
Cn1cc(/C=C2\SC(=O)NC2=S)c2ccccc21	6.4	3.5	104.2	1.1	39.6*	0.1	32.9	10.9*
CSC(=NS(=O)(=O)c1ccccc1)NNC(=O)c1c(-c2c(Cl)cccc2Cl)noc1C	-1.0	-1.0	·	-2.4	34.8*	0.3	24.3	4.3
CCOc1ccc(Cc2c(C)[nH]c3ccc(C(=O)O)cc3c2=S)cc1	0.2	-2.1	114.2	16.1	36.4*	0.4	31.6	7.6*
CCS(=O)(=O)C1=NN2C(=N)/C(=C\c3ccc(OCCOc4cccc(OC)c4)c(OC)c3)C(=O)N=C2S1	2.8	1.8	104.9	2.0	49.0*	-0.9	91.0*	76.0*
COc1cc(C2CC(=O)c3c(ccc4ccccc34)N2)ccc1O (centres undefined)	-0.7	-1.0	105.0	3.5	2.1	-0.1	·	·
COc1ccc(N(Cc2ccccc2)C(=O)OC(C)(C)C)c(C(=O)N(C)OC)c1	-0.7	0.2	90.6	-10.4	-3.0	1.0	·	·
CCOC(=O)c1ccc(S(=O)(=O)Nc2nc3cc(S(=O)(=O)NC4=NCCCCC4)ccc3s2)cc1	-1.6	-2.1	105.1	1.6	58.8*	-0.2	56.1*	23.0*
Oc1ccccc1-c1nc2c3ccccc3c3ccccc3c2[nH]1	2.2	i	97.5	i	56.3*	-27.1	39.4*	28.6*
COc1ccc(-n2c(NC(=O)c3ccco3)c(C#N)c3nc4ccccc4nc32)cc1	3.3	-175.0	98.2	i	53.1*	4.9	42.9*	12.8*
Cc1ccc(Cc2cnc(N3C(=N)SC(C)C3=O)s2)cc1 (centres undefined)	-1.4	-6.0	128.4	-17.0	9.8	0.1	·	·
COc1ccc(-c2csc(=NCCO)n2-c2ccccc2)cc1	3.7	-5.8	107.0	8.1	0.3	-0.4	·	·
COc1cc(NC(=O)Nc2ccc3c(c2)OCO3)cc(OC)c1OC	2.6	-1.6	85.7	1.4	0.0	-0.6	·	·
CCCCCCCCN1C(=O)[C@H](CC(=O)NCc2cccs2)C[C@@]2(C(=O)OC)CCCCC=C12	-1.0	3.1	·	7.6	1.2	0.0	·	·
O=C(Nc1nc(-c2nc3ccccc3s2)cs1)c1ccc(S(=O)(=O)N2CCOCC2)cc1	8.7	2.6	97.8	13.8	8.3	-0.2	·	·
CS(=O)(=O)c1ccc(OCCCN2CCC(C(O)(c3ccccc3)c3ccccc3)CC2)cc1	·	0.0	·	-4.2	0.7	0.0	·	·
O=C1NC(=Nc2ccccc2Cl)S/C1=C\c1cc([N+](=O)[O-])ccc1O	5.9	2.3	100.4	7.0	82.4*	0.2	69.3*	27.2*
Cc1ccc(C2c3[nH]c4ccccc4c3C[C@H]3C(=O)N(c4ccccc4C(=O)N4CCC[C@H]4C(=O)O)C(=O)N23)cc1 (some centres undefined)	1.8	-2.7	·	-16.2	38.7*	1.1	57.3*	18.1*
CC(=O)Nc1ccc(-c2ccnc3c2CC(C)(C(=O)NCc2cccc(Cl)c2)O3)cc1 (centres undefined)	0.2	2.5	·	3.4	0.5	0.2	·	·
COC(=O)c1ccc(Cn2ccc3ccc(-c4ccc5ccn(Cc6ccc(C(=O)OC)cc6)c5c4)cc32)cc1	·	-6.6	·	-19.8	22.6	-0.3	·	·
COc1ccc(N(C)S(=O)(=O)c2ccc(Cl)c(C(=O)NNC(=O)c3ccccc3O)c2)cc1	2.3	-3.2	96.3	2.2	40.0*	0.6	30.1	10.4*
C[C@H](O)[C@@H]1C(=O)N2CCc3c([nH]c4cccc(-c5ccccc5)c34)[C@@H]2C[C@@H]1N(C)C(=O)NC1CCCCC1	·	-199.1	·	i	10.7	-22.5	·	·
